Source: the supplement of paper PMC8371130
Structures can show the parent of a compound that is named as a salt.

Test system: HL-1
Test: relative cell viability (CellTiter-Glo) vs DMSO control (% of DMSO control); higher = more viable cells
Details: oxygen condition: hypoxia 48 h (1% O2) + reoxygenation 24 h; 1000 nM
Method in brief: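 One day after HL-1 mouse atrial cardiomyocytes were plated (1000 cells per well, 384-well plates) with compounds at 40, 200, 1000 or 5000 nM in 0.01% DMSO, they were transferred to a hypoxic workstation at 1% O2. After 48 h there, the cells were reoxygenated for 24 h in a normal incubator, and comparison cells stayed in normoxia throughout the same time. Cell viability was quantified with CellTiter-Glo luminescence and normalised to vehicle-treated control cells.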

SMILES | relative cell viability
C#Cc1cccc(Nc2ncnc3cc(OCCOC)c(OCCOC)cc23)c1 [Erlotinib HCl] | 105
CCCOc1ccc(C(=O)OCCN(CC)CC)cc1N [Proparacaine HCl] | 97.8
C[C@]12CC[C@H](O)CC1=CC[C@@H]1[C@@H]2CC[C@]2(C)C(c3cccnc3)=CC[C@@H]12 [Abiraterone] | 86.7
COc1ccc2[nH]c([S@@+]([O-])Cc3ncc(C)c(OC)c3C)nc2c1 [Esomeprazole magnesium] | 114
NC(=O)CC[C@H](N)C(=O)O [L-Glutamine] | 103
CS(=O)(=O)c1ccc(C(=O)Nc2ccc(Cl)c(-c3ccccn3)c2)c(Cl)c1 [Vismodegib] | 108
N#CC[C@H](C1CCCC1)n1cc(-c2ncnc3[nH]ccc23)cn1 [Ruxolitinib] | 104
CC[C@@H]1/C=C(\C)C[C@H](C)C[C@H](OC)[C@H]2O[C@@](O)(C(=O)C(=O)N3CCCC[C@H]3C(=O)O[C@H](/C(C)=C/[C@@H]3CC[C@H](Cl)[C@H](OC)C3)[C@H](C)[C@@H](O)CC1=O)[C@H](C)C[C@@H]2OC [Pimecrolimus] | 101
C#CCC(Cc1cnc2nc(N)nc(N)c2n1)c1ccc(C(=O)N[C@@H](CCC(=O)O)C(=O)O)cc1 (some centres not stated) [Pralatrexate] | 37.3
CCOCC(O)COc1ccc(NC(=O)CC[S+](C)C)cc1 (configuration not stated) [Suplatast tosylate] | 99.4
CCN(CC)CCOC(=O)C(c1ccccc1)c1ccccc1 [Adiphenine HCl] | 102
NC(=O)c1cn(Cc2c(F)cccc2F)nn1 [Rufinamide] | 109
